# Measured values as given in PubChem BioAssay AID1851 (National Center for Advancing Translational Sciences (NCATS), 2009).
# In all, about 16,000 compounds went through this assay and about 5,800 (36%) were called active. Inconclusive results (about 23%) are left out. Calls come from the whole dose curve; as a rule, active = well fitted curve in the direction sought with a large enough effect; inconclusive = small, poorly fitted or top-dose-only effect, or effect the other way; inactive = no such curve, though single readings can be large or run the other way. This is one part of the list.
# Molecular target: Cytochrome P450 2C19 (Homo sapiens) (UniProt P33261)
# Sequence (P33261 whole entry, looked up): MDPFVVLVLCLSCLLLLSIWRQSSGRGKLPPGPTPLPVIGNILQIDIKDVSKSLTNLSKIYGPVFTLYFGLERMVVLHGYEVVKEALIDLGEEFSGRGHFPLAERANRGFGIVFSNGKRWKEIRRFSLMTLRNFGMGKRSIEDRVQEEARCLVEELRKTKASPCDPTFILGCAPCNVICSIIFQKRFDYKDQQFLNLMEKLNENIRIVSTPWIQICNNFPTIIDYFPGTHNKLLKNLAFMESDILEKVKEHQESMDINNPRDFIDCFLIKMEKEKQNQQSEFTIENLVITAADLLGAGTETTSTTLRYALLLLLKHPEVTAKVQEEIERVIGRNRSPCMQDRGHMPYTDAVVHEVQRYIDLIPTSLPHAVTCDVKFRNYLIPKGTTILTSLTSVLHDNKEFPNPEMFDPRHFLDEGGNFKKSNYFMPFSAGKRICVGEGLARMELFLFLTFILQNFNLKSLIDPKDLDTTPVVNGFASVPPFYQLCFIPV
# Test: Cytochrome panel assay with activity outcomes
# Conditions: recombinant CYP, pro-luciferin dealkylation, luminescence, p450-cyp2c19; series mostly up to 57.1 µM; activity, negative = inhibition: at the top concentration
# % is set by controls: 0 for no effect and ±100 for the full control effect.
SMILES,"activity, negative = inhibition",AC50
COCCn1c(=O)c(-c2ccccc2)nc2cnc(OC)nc21,-40% (inactive),
COCCOC(=O)C1=C(C)NC(=O)N(C(C)=O)C1c1ccc(Cl)cc1 (centres undefined),,3.55 µM (active)
c1ccc2oc(C3=NCCN3)cc2c1,-37.9% (inactive),
CC1(C)CC(=O)C(C(c2cccc(O)c2O)C2C(=O)CC(C)(C)CC2=O)C(=O)C1,26% [at 11.4 µM] (inactive),
COc1cccc(C(=O)NCCN2CCN(c3ccc(Cl)cc3)CC2)c1,-19% (inactive),
Cc1c(N(C)C)c(=O)n(-c2ccccc2)n1C,-8.86% [at 25.6 µM] (inactive),
O=C1Nc2ccccc2C1=Nc1ccc(S(=O)(=O)Nc2nccs2)cc1,21.4% [at 11.4 µM] (inactive),
C=CC[C@@H]1C=C[C@@H](O/N=C\C[C@@H]2C=C[C@H](OC(C)=O)[C@H](COC(C)=O)O2)[C@@H](CO)O1,17.2% [at 11.4 µM] (inactive),
CCc1cc2c(=O)c(-c3cnn(-c4ccccc4)c3)coc2c(CN2CCOCC2)c1O,,20 µM (active)
COc1ccc(CNc2ncnc3ccc(-c4ccc(C(=O)N(C)C)cc4)cc23)c(OC)c1,,15.8 µM (active)
CCN(CC)C(=O)CSc1nc(O)cc(=O)n1CC,-28.8% (inactive),
Cc1noc(C)c1C(=O)N1CCC2(CC1)CN(c1ncccn1)C2,-18.2% (inactive),
Cc1c(NC(=O)CN2CCN(c3ccccc3)CC2)c(=O)n(-c2ccccc2)n1C,-5.89% (inactive),
COC(=O)c1cc(C#N)c(NCc2ccc(Cl)cc2Cl)nc1C,-14% (inactive),
NC(=O)NC(=O)Nc1ccccc1Cl,-12.5% (inactive),
COc1ccc(NC(=O)C23CC4CC(C2)CC(n2cnc(Br)n2)(C4)C3)c(C)c1,-20.6% (inactive),
COn1c(-c2ccccc2)nc2c1CCc1nonc1-2,,15.8 µM (active)
FC(F)(F)c1cc(CN2CC3(CCNCC3)C2)cc(C(F)(F)F)c1,10.5% (inactive),
O=C(CCNc1cccc(Cl)c1)c1cccs1,,3.98 µM (active)
c1ccc2c(NC3CCNCC3)nc(-c3ccoc3)nc2c1,15.9% (inactive),
OC[C@@H]1O[C@@H](n2cnc3c(NC4CCCC4)ncnc32)[C@@H](O)[C@H]1O,-9.07% (inactive),
Cc1c(Cl)cccc1NC(=O)c1ccc(-n2ccnc2)nc1,,0.0447 µM (active)
COCC(=O)N1CCC2(CCCN(Cc3ccccc3OC)C2)CC1,20.3% (inactive),
CC(=O)NNC(=O)CCC(=O)Nc1ccccc1,11.8% (inactive),
Cc1nc2cnc(N(C)C)nc2n(-c2ccccc2)c1=O,5.33% (inactive),

SMILES,"activity, negative = inhibition",AC50
Cc1cc(C)cc(NC(=O)N2CCCC2C(=O)Nc2ccc(-n3cnnn3)c(C)c2)c1 (centres undefined),,0.282 µM (active)
COc1ccc(N2C(=O)c3ccccc3NC2c2ccc(OC)c(CSc3ccccn3)c2)cc1 (centres undefined),,0.891 µM (active)
CC(C)CCNC(=O)C12CN(Cc3ccccc3)CC1C(c1cccc([N+](=O)[O-])c1)=NO2 (centres undefined),,3.55 µM (active)
CC(O)(P(=O)(O)O)P(=O)(O)O,-13.4% [at 25.6 µM] (inactive),
O=C(CN(Cc1ccccc1)S(=O)(=O)c1ccc2c(c1)OCCO2)N/N=C/c1ccc(F)cc1,,3.98 µM (active)
CN1CCN(Cc2nc3cccc4c3c([n+]2[O-])-c2ccccc2-4)CC1,-13.4% [at 11.4 µM] (inactive),
CC(=O)N1c2c(cc(Br)cc2S(=O)(=O)NCC2COc3ccccc3O2)CC1C (centres undefined),,3.16 µM (active)
COc1cccc([C@@H]2Oc3ccc(Br)cc3C(=O)[C@H]2O)c1,,3.16 µM (active)
C=CCCC(=O)Nc1nc(C)c(-c2csc(Nc3ccc(Cl)cc3)n2)s1,,1.26 µM (active)
COc1ccccc1CN1CCC2(CCNCC2)CC1,-22.3% (inactive),
Cn1c2c(c(=O)n(C)c1=O)CN(CCN1CCNCC1)CN2,,inactive
O=C(c1cnccn1)N1CCC2(CC1)CN(c1ccccc1)C2,-14.9% (inactive),
O=C(NCCc1c[nH]c2ccccc12)[C@H]1C[C@@H]1[C@H](NP(=O)(c1ccccc1)c1ccccc1)c1ccccc1,,1.26 µM (active)
COc1ccc([C@H](O)c2ccccn2)cc1,-15.9% [at 11.4 µM] (inactive),
CN(CCC#N)C(=O)c1ccc(CNS(=O)(=O)c2ccc(F)cc2)cc1,,17.8 µM (active)
COc1ccccc1/C=C/C(=O)c1c2c(c(C)[nH]c1=O)CCCC2,,7.94 µM (active)
CCOc1cc(CNc2ccc(OC)cc2)cc(Br)c1OCC(=O)NC(C)(C)C,,5.62 µM (active)
CN(Cc1ccccc1)Cn1ccnc1,,2 µM (active)
O=C(O)c1ccc2c3c1cccc3c(=O)n1c3ccccc3nc21,,3.98 µM (active)
CCC1(C)Nc2ccccc2C(=O)N1O (centres undefined),12.7% (inactive),
CC(C)NC(=O)N1CCC2(CC1)CCN(C(=O)c1cccc(F)c1)CC2,0.929% (inactive),
COc1cccc2c1OC1(C)CC2/C(=C(\C)O)C(=O)N1 (centres undefined),,inactive
CCCCNC(=S)NNC(=O)c1sccc1C,,0.794 µM (active)
Clc1ccc(/C=N/c2c(-c3ccc(Cl)cc3)nc3n2CCS3)cc1,,14.1 µM (active)
